# In all, about 2,100 compounds went through this assay and about 940 (45%) were called active.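 The calls were made as follows: active = mean of three repeat readings of reporter signal inhibition above a set limit (cut at about 70% in these data); inactive = the rest.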 So high a share suggests a set chosen from earlier hits. The list is a sample of the results.
# Test: CHOP promoter reporter blockers, replicate testing – cell-based, confirmation (AID 504437);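 also: 0% = tunicamycin plus vehicle and 100% = wells lacking tunicamycin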
# Settings: CHO-CHOP promoter luciferase reporter, tunicamycin-induced, luminescence; at 10 µM; hits give high values
row,Compound,inhibition
1,COc1ccc(/C=C/C(=O)Nc2c(C)nn(C)c2C)cc1COc1ccc(Br)cc1,20.4% (inactive)
2,COc1cc(/C=N/NC(=O)Nc2ccccc2)ccc1OCCOc1ccccc1C,86.2% (active)
3,O=C(Nc1ccccc1C(F)(F)F)c1cc(-c2ccc(O)cc2)on1,77.8% (active)
4,O=C(/C=C/Sc1ncn[nH]1)c1ccc(Cl)cc1,98% (active)
5,O=[N+]([O-])c1cc(S(=O)(=O)CCCN2CCOCC2)ccc1F,-45.2% (inactive)
6,COc1cc(C(=O)OC(C)C(=O)NCC2CCCCC2)cc(NC(=O)c2ccco2)c1OC (stereo not drawn),93% (active)
7,COc1cc(/C=N/O)cc(Br)c1OCc1cccc(Cl)c1,138% (active)
8,COc1ccc(NC(=O)/C(C#N)=C\c2cc(OC)c(OCc3ccc(C(=O)O)cc3)cc2Br)cc1,17.8% (inactive)
9,Cc1nnc(SCC(=O)N/N=C/c2cn(-c3ccccc3)nc2-c2ccc(F)cc2)n1-c1ccccc1,-50.1% (inactive)
10,OC(CNCC1CCCO1)Cn1c2ccc(Br)cc2c2cc(Br)ccc21 (stereo not drawn),81.5% (active)
11,Cc1c(C(=O)Nc2cccc(Cl)c2)cn2c(nc3ccccc32)c1C#N,33.5% (inactive)
12,CCSc1nc(C)nc2c1oc1ccccc12,19.6% (inactive)
13,Clc1ccc(Nc2nc(-c3cccs3)cs2)nc1,124% (active)
14,CCOc1ccc2nc(Nc3nc4ccc(NC(C)=O)cc4s3)sc2c1,56.5% (inactive)
15,C=C(C)C(=O)O[C@H]1C/C(C)=C\C(=O)/C=C(\C)[C@H](O)[C@@H]2OC(=O)C(=C)[C@@H]21,43.7% (inactive)
16,CCCCCCn1c(CN2CCCC(C)C2)nc2c1c(=O)n(C)c(=O)n2C (stereo not drawn),97.6% (active)
17,COc1ccc(-n2c(SCC(=O)Nc3sc4c(c3C#N)CCCC4)nnc2-c2ccc(O)cc2)cc1,37.1% (inactive)
18,NC(=O)CC(NC(=O)Cc1cccc2ccccc12)c1ccc(NCc2cc(F)ccc2F)c([N+](=O)[O-])c1 (stereo not drawn),87.6% (active)
19,Clc1cccc(CN2COc3c(cc(Cl)c4cccnc34)C2)c1,-62% (inactive)
20,NC(=O)COc1ccc(C23CC4CC(CC(C4)C2)C3)cc1,7.3% (inactive)
21,COc1ccc(COC(=O)c2n[nH]c3ccccc23)cc1F,15.5% (inactive)
22,Cc1ccc(-c2csc(-c3c[nH]c4ccccc34)n2)cc1,53.5% (inactive)
23,COC(=O)/C=C\C(=O)Nc1cccc([N+](=O)[O-])c1,101% (active)
24,CC(C)(C)c1ccc(Oc2ccc(N)cc2)cc1,117% (active)
25,CCCCc1nc(NCCN)c(C#N)c2c1CSC(C)(C)C2,82.5% (active)
26,CC(C)Cc1cc(C(=O)Nc2cc(Br)ccc2O)no1,22.3% (inactive)

row,Compound,inhibition
1,CCCCCn1c(SCCC(C)C)nc2c1c(=O)[nH]c(=O)n2C,97.6% (active)
2,CCOC(=O)c1cc2cc(-c3c(C(=O)OCC)oc4cc(O)cc(O)c4c3=O)ccc2o1,46.1% (inactive)
3,Oc1cccc(C2c3[nH]c4ccccc4c3CCN2Cc2cnn(-c3ccccc3)c2)c1 (stereo not drawn),-4.4% (inactive)
4,CS(=O)(=O)N(CC(=O)Nc1ccc(Cl)c(Cl)c1)C1CCCCC1,33.2% (inactive)
5,Cc1cccc(NC(=O)Nc2cccc(Oc3c(F)c(F)c(F)c(F)c3F)c2)c1,69.3% (inactive)
6,Fc1ccccc1C(c1nnnn1Cc1ccc2c(c1)OCO2)N1CCN(Cc2ccccc2)CC1 (stereo not drawn),22.4% (inactive)
7,O=C(NNc1ccccc1Cl)C(O)(c1cccc(C(F)(F)F)c1)c1cccc(C(F)(F)F)c1,54.8% (inactive)
8,CSc1nc(-c2ccccc2)nc(C(Cl)Cl)n1,96.2% (active)
9,Cc1ccc(NC(=O)/C(=C/c2ccc([N+](=O)[O-])cc2)NC(=O)c2ccccc2)cc1,-5.3% (inactive)
10,CC(C)(C)C1C/C(=C/c2ccco2)C(=O)/C(=C/c2ccco2)C1 (stereo not drawn),85.1% (active)
11,CCCCCCC(=O)N(O)C1CC(=O)N(c2ccccc2)C1=O (stereo not drawn),16.2% (inactive)
12,CSc1nc2sc3c(c2c(=O)[nH]1)CCc1ccccc1-3,12.2% (inactive)
13,COc1cccc(-c2nnc(NC(=O)c3ccc(S(=O)(=O)N(CC(C)C)CC(C)C)cc3)o2)c1,110% (active)
14,CCCCSc1nc2c(c(=O)n1CC)SC(C)C2 (stereo not drawn),58.6% (inactive)
15,CCCc1nc2ccccc2c(C(=O)OCC(=O)c2ccc3c(c2)NC(=O)CO3)c1CC,-11.4% (inactive)
16,Cc1ccc(-n2ncc3c2ncn2nc(-c4ccco4)nc32)c(C)c1,-1.3% (inactive)
17,Cc1ccc(-n2nc(C)c(/C=N/NC(=O)c3cccs3)c2Cl)cc1,-50.9% (inactive)
18,Cc1cc(-c2n[nH]c(=S)n2/N=C/C(Br)=C/c2ccccc2)n[nH]1,106% (active)
19,Cc1ccc(NC(=S)NC(NC(=O)Cc2cccc3ccccc23)C(Cl)(Cl)Cl)cc1 (stereo not drawn),72.1% (active)
20,CC(C)=CCc1c(O)c(CC=C(C)C)c2occ(-c3ccc(O)cc3)c(=O)c2c1O,15.8% (inactive)
21,O=C(/C=C/c1ccc(F)cc1)Nc1cccc(S(=O)(=O)Nc2cccc(C(F)(F)F)c2)c1,7.6% (inactive)
22,COc1cc(SC#N)ccc1N=Cc1c(C)[nH]n(-c2ccc(C)cc2)c1=O,34% (inactive)
23,FC(F)(F)c1cc(-c2ccco2)nc(N2CCOCC2)n1,49.6% (inactive)
24,Cc1cc(C(=O)CCl)c(C)n1CC1COc2ccccc2O1 (stereo not drawn),-124% (inactive)
25,O=C(CC(NC(=O)c1ccccc1)c1ccccc1)Nc1ccc(F)c(F)c1 (stereo not drawn),67.4% (inactive)
26,OCCCNc1nccc(-c2cc(Nc3cccc(Cl)c3)ncn2)n1,121% (active)

row,Compound,inhibition
1,Oc1ccc(/C=N/N(Cc2ccccc2)c2ccccc2)cc1,30.1% (inactive)
2,O=C1C=C(c2ccc(Cl)cc2)C(=O)N1Nc1ccccc1,-116% (inactive)
3,O=[N+]([O-])c1cccc(-c2nnc3c4ccccc4c4ccccc4n23)c1,23.3% (inactive)
4,N#CC(C(=O)c1ccc(S(=O)(=O)N2CCCCCC2)cc1)c1nc2ccccc2[nH]1 (stereo not drawn),-6.4% (inactive)
5,O=C(Nc1cc(N2CCOCC2)ncn1)NC1(C(F)(F)F)Oc2ccc(Cl)cc2O1 (stereo not drawn),93.7% (active)
6,C=CCn1c(C)cc(C2=NNC(=NCC)SC2)c1C,136% (active)
7,CN1C(=O)/C(=C/c2ccc(C(=O)NC3CCCC3)cc2)Oc2ccccc21,-73.2% (inactive)
8,O=C(CCl)Nc1ccc(Sc2ccc(NC(=O)CCl)cc2)cc1,113% (active)
9,O=C(Nc1ccccc1Cl)/C(Cl)=C(\Cl)S(=O)c1ccccc1 (stereo not drawn),122% (active)
10,CCN(CC)S(=O)(=O)c1ccc2nc(COC(=O)c3n[nH]c4ccccc34)[nH]c2c1,66% (inactive)
11,FC(F)(F)c1cc(C(F)(F)F)c2ccc(N3CCN(c4ccccc4)CC3)nc2n1,61.6% (inactive)
12,O=C(CCl)N(Cc1cccc([N+](=O)[O-])c1)c1cccc(Cl)c1,118% (active)
13,Fc1ccccc1/C=C1\CCCC2=C1Nc1ncnn1C2c1ccccc1F (stereo not drawn),6.7% (inactive)
14,CCOC(=O)C(C)Sc1nc2ccccc2c(=O)n1CC1CCCCC1 (stereo not drawn),61.7% (inactive)
15,NC(N)=N/N=C/c1ccc(OCc2ccc(Cl)cc2Cl)cc1,-25.2% (inactive)
16,C=C(C)COc1ccc(-c2n[nH]c(C)c2-c2ccccc2OC)c(O)c1,112% (active)
17,Cc1c(-c2ccccc2)n[nH]c1C(=O)N=Nc1c(O)[nH]c2ccccc12,-12.3% (inactive)
18,CC1=C/C(=N\OS(=O)(=O)c2ccccc2)C=CC1=O,141% (active)
19,O=[N+]([O-])c1c(NCCO)cc(Sc2nc3ccccc3s2)c2nonc12,-6.6% (inactive)
20,CCCOc1ccc(Cc2c(Cl)nc(SC)nc2NC)cc1,104% (active)
21,O=C(Cn1cc(C(F)(F)F)ccc1=O)N/N=C/c1ccc(Cl)cc1Cl,27.2% (inactive)
22,CCOC(=O)C1=C(c2ccc(OC)cc2)C(=O)c2ccccc2C1=O,110% (active)
23,CCOC(=O)c1c(C)[nH]c2c1-c1ccccc1C(=O)C2=O,122% (active)
24,Cc1nc(SCC(=O)Nc2cc(C)on2)c2c3c(sc2n1)CCCC3,80.7% (active)
25,O=C(Nc1nnc(COc2ccccc2)s1)Nc1ccccc1F,1% (inactive)
26,Cc1cccc(OCc2nnc(SCc3nc4cc(C(F)(F)F)ccc4c(=O)[nH]3)o2)c1,114% (active)

# From PubChem BioAssay AID504437 (Emory University Molecular Libraries Screening Center, 2011)
